Data published in the supplement of paper PMC12669032.
Unmarked numbers belong to inactive results.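 Rule for the calls: active = AUC reduced over 20% with Padj below 0.05 in at least 2 of 3 replicates; inactive = otherwise.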

Legend:
Assay in all cases: growth AUC relative to DMSO control (median of replicates) (fraction); higher = more growth (less inhibition), active = hit call of the paper
Settings in all cases: 20 µM; 24 h
Akkermansia muciniphila = tested on: Akkermansia muciniphila
Summary of the method: (§1)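 Three biological replicates, each grown on a separate day, were combined as a median for every value. In each, a gut bacterial monoculture in mGAM started at OD600 0.05 and grew anaerobically at 37 °C with 20 µM compound (1% DMSO), with OD600 read hourly over 24 h. Area under the growth curve was normalised against the plate median of solvent-only wells, or against row and column medians on the industrial chemical plate, after the minimum OD was set to 0.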

Bacteroides caccae = tested on: Bacteroides caccae
Summary of the method: as §1

Bacteroides clarus = tested on: Bacteroides clarus
Summary of the method: as §1

Bacteroides dorei = tested on: Bacteroides dorei
Summary of the method: as §1

Bacteroides stercoris = tested on: Bacteroides stercoris
Summary of the method: as §1

[1] = tested on: Bacteroides thetaiotaomicron
Summary of the method: as §1

Bacteroides uniformis = tested on: Bacteroides uniformis
Summary of the method: as §1

[2] = tested on: Bifidobacterium longum subsp. longum
Summary of the method: as §1

Clostridium difficile = tested on: Clostridium difficile
Summary of the method: as §1

Collinsella aerofaciens = tested on: Collinsella aerofaciens
Summary of the method: as §1

Row | Structure (SMILES) | growth AUC (Akkermansia muciniphila) | growth AUC (Bacteroides caccae) | growth AUC (Bacteroides clarus) | growth AUC (Bacteroides dorei) | growth AUC (Bacteroides stercoris) | growth AUC [1] | growth AUC (Bacteroides uniformis) | growth AUC [2] | growth AUC (Clostridium difficile) | growth AUC (Collinsella aerofaciens)
1 | O=C(O)C(Cl)Cl | 0.875 | 0.977 | 0.966 | 1.02 | 0.994 | 0.999 | 1.01 | 1.01 | 1 | 0.981
2 | O=C1c2ccccc2C(=O)N1SC(Cl)(Cl)Cl | 1 | 1.02 | 0.977 | 1.04 | 0.995 | 0.999 | 1.05 | 0.988 | 1.01 | 0.983
3 | CNC(=O)O/N=C(\SC)C(=O)N(C)C | 1.01 | 0.999 | 0.967 | 1.05 | 1.05 | 0.993 | 1.01 | 0.957 | 0.965 | 0.999
4 | CCNc1nc(Cl)nc(NC(C)C)n1 | 1.05 | 0.956 | 1.01 | 0.945 | 0.964 | 1.01 | 1.01 | 1.02 | 0.944 | 1.04
5 | CCCCC(CC)COC(=O)c1ccccc1C(=O)OCC(CC)CCCC (stereo not given) | 1.03 | 0.989 | 0.993 | 0.963 | 0.898 | 0.993 | 1.03 | 0.984 | 0.977 | 0.888
6 | Nc1c(Cl)cc([N+](=O)[O-])cc1Cl | 0.958 | 0.927 | 0.973 | 0.967 | 0.875 | 0.986 | 1.05 | 1.07 | 1 | 0.897
7 | Cc1cc(C)nc(Nc2ccccc2)n1 | 0.869 | 0.98 | 0.957 | 1 | 0.987 | 0.957 | 0.97 | 1 | 0.983 | 0.999
8 | CCC(C)(C)c1ccc(O)cc1 | 0.91 | 1.01 | 0.981 | 1.03 | 0.859 | 1 | 1 | 1.08 | 1.06 | 1.01
9 | O=C(Nc1ccccc1)c1ccccc1I | 0.823 | 1.03 | 1 | 0.994 | 1.05 | 1.01 | 0.975 | 1.03 | 1.08 | 1.07
10 | ClC1=C(Cl)C(Cl)(C2(Cl)C(Cl)=C(Cl)C(Cl)=C2Cl)C(Cl)=C1Cl | 1.27 | 0.926 | 0.93 | 0.895 | 0.809 | 0.856 | 0.875 | 0.94 | 1 | 0.823
11 | CC(=O)O.CC(=O)O.CC(=O)O.NC(N)=NCCCCCCCCNCCCCCCCCN=C(N)N | 0.692 | 0.639 (active) | 0.523 (active) | 0.0196 (active) | 0.0269 (active) | 0.0154 (active) | 0.158 (active) | 0.195 (active) | 0.869 | 0.871
12 | CCN(CC)C(=O)SCc1ccc(Cl)cc1 | 0.879 | 0.98 | 0.954 | 0.978 | 1.12 | 0.91 | 0.973 | 0.948 | 1.02 | 0.948
13 | C=CC1(C)OC(=O)N(c2cc(Cl)cc(Cl)c2)C1=O (stereo not given) | 1.02 | 0.985 | 0.958 | 1 | 0.994 | 0.989 | 0.99 | 0.917 | 1.02 | 0.999
14 | CCOP(=O)(SC(C)CC)SC(C)CC (stereo not given) | 0.94 | 1.01 | 0.962 | 1.02 | 0.949 | 0.993 | 0.981 | 0.97 | 0.982 | 0.933
15 | CC(C)(C)C(O)(CCc1ccc(Cl)cc1)Cn1cncn1 (stereo not given) | 0.856 | 0.965 | 1.01 | 1.03 | 1.1 | 0.98 | 0.959 | 0.956 | 1.06 | 1.06
16 | c1ccc2c(c1)ccc1c3ccccc3sc21 | 1.03 | 0.999 | 0.987 | 0.969 | 1 | 0.998 | 0.972 | 1.25 | 1.02 | 0.99
17 | O=C(Nc1ccccc1-c1ccc(Cl)cc1)c1cccnc1Cl | 0.987 | 0.998 | 0.986 | 0.998 | 1.01 | 0.958 | 0.966 | 1.03 | 0.998 | 0.999
18 | COP(N)(=O)SC (stereo not given) | 1.22 | 1.01 | 1.04 | 1.01 | 1.1 | 1.04 | 1.03 | 0.989 | 1.03 | 1.04
19 | CN(C)c1nc(=O)n(C2CCCCC2)c(=O)n1C | 0.966 | 1.03 | 0.985 | 1 | 1.07 | 1.05 | 1.01 | 1.01 | 1.02 | 1.01
20 | CCOP(=S)(OCC)SCCS(=O)CC (stereo not given) | 1.04 | 1.02 | 0.979 | 0.985 | 1.02 | 1.02 | 1.05 | 1 | 0.967 | 1
21 | C=CCC1=C(C)C(OC(=O)C2C(C=C(C)C)C2(C)C)CC1=O (mixture of isomers) | 1.05 | 0.96 | 1.04 | 0.962 | 0.924 | 0.972 | 0.936 | 0.96 | 0.962 | 0.941
22 | CCCOP(=S)(OCCC)SCC(=O)N1CCCCC1C (stereo not given) | 0.978 | 0.956 | 0.953 | 0.968 | 0.892 | 0.873 | 0.9 | 1.06 | 1.02 | 1.06
23 | O=C(O)COc1ccc(Cl)cc1Cl | 0.866 | 1.03 | 0.979 | 0.996 | 0.986 | 1 | 0.998 | 1 | 1.02 | 0.988
24 | C#CCOc1ccc(CCNC(=O)C(OCC#C)c2ccc(Cl)cc2)cc1OC (stereo not given) | 1.02 | 0.94 | 0.948 | 0.957 | 0.898 | 0.951 | 0.901 | 1.02 | 0.981 | 1
25 | CC1(C)CC/C(=C\c2ccc(Cl)cc2)C1(O)Cn1cncn1 (stereo not given) | 0.95 | 0.976 | 0.983 | 0.965 | 0.792 | 0.971 | 0.995 | 1.08 | 0.984 | 0.987
26 | CC/C(=N\OC/C=C/Cl)C1=C(O)CC(C2CCOCC2)CC1=O (stereo not given) | 1.04 | 0.993 | 1.03 | 1 | 1.03 | 1.02 | 0.985 | 1.37 | 1.01 | 1.03
27 | CNC(=O)O/N=C/C(C)(C)S(C)(=O)=O | 0.927 | 0.994 | 0.962 | 1.02 | 0.973 | 1 | 1.01 | 1.05 | 0.966 | 1.01
28 | CC(C)=CC1C(C(=O)OCc2coc(Cc3ccccc3)c2)C1(C)C (stereo not given) | 0.878 | 0.995 | 0.943 | 1 | 0.965 | 0.973 | 0.988 | 0.899 | 1.02 | 0.936
29 | CC1=C(C(=O)Nc2ccccc2)SCCO1 | 0.979 | 1.02 | 1 | 0.982 | 1.21 | 1.04 | 0.993 | 0.956 | 1 | 1.03
30 | O.[Br-].[Br-].c1cc[n+]2c(c1)-c1cccc[n+]1CC2 | 0.784 | 0.612 (active) | 0.992 | 0.996 | 1.01 | 1.01 | 0.984 | 1.02 | 0.912 | 0.995
